Structures are written as SMILES. Inconclusive results are not listed. For some assays here: Entries with a potency or affinity are not part of this list. Activity calls are given as the source filed them. Unless noted, the limit is not given here; nearly all actives have AC50 up to about 30 µM.

Experiment [1] can be described thus: inhibitors of Cryptococcus chitosan production, flow cytometry, Cibacron Brilliant Red staining (AID 1347148; call rule not given here;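 also: compound exposure lasted three days at 37 degrees C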). To be noted: Cryptococcus neoformans chitosan, stronger effect = lower value; at 10 µM unless noted. For orientation: Flow cytometry measures light scatter and fluorescence of single cells or particles in a stream.
A short description of experiment [2]: rescue of polyQ-huntingtin neuronal dysfunction in worms, whole organism, C. elegans mechanosensory neurons, N-terminal huntingtin (AID 1599). The note with it: touch response, stronger effect = higher value.
Experiment [3] in a line: inhibitors of mitochondrial cytochrome c release, biochemical, purified mitochondria (AID 1603).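 Also: mouse liver mitochondria challenged with calcium chloride; signal normalized to the plate average as 100%.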 The note with it: stronger effect = lower value.
Experiment [4] can be described thus: inhibitors of polyQ protein aggregation (AID 1604). To be noted: polyglutamine-induced protein aggregation inhibition assay; stronger effect = higher value; tested at 2.5 µM.
Experiment [5] is described as follows: enhancers of glutamate uptake in motor neurons, MN-1 cell line (AID 1612).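 Also: tested at 1 µM final; 0% = mean of DMSO vehicle wells on each plate; positive means more glutamate uptake than control and negative means less.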 To be noted: MN-1 motor neuron cells, stronger effect = higher value.
Experiment [6] is described as follows: suppressors of polyglutamine aggregation in yeast, 75Q-TubH (AID 1616). To be noted: S. cerevisiae 75Q-TubH polyglutamine aggregation suppression; stronger effect = higher value.
The nature of experiment [7]: reducers of polyQ inclusions in PC12 cells, cell-based, NGF-treated PC12, GFPQ80 (AID 1614).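 Also: lower means fewer inclusions and 0 means no inclusions at all.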 To be noted: PC12 NGF-treated GFP-polyQ80 inclusion reduction.
The target of experiment [8] is 6-phosphogluconate dehydrogenase, decarboxylating (Homo sapiens) (UniProt P52209). Kind of experiment: 6PGD enzyme inhibitors, primary screen, biochemical, human, recombinant enzyme, NADPH absorbance (AID 1159550;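 active = at least 20% inhibition of 6-phosphogluconate dehydrogenase activity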). To be noted: recombinant 6PGD, NADPH absorbance 341 nm; at 10 µM; stronger effect = higher value.
Chain of 6-phosphogluconate dehydrogenase, decarboxylating (Homo sapiens) (P52209 whole entry, looked up): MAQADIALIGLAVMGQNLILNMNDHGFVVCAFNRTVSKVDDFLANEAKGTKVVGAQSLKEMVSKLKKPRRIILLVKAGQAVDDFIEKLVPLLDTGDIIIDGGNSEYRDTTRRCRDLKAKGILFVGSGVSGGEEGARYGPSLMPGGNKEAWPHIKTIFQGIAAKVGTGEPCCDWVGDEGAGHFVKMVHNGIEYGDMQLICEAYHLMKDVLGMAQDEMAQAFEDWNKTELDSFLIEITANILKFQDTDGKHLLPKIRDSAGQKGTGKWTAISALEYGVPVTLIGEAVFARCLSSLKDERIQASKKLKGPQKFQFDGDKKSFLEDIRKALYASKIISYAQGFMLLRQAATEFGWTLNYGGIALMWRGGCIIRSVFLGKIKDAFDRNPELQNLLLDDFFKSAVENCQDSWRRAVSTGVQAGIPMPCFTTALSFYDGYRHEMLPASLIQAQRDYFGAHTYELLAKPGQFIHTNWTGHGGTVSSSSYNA
Experiment [9] is described as follows: growth inhibition of DIPG glioma cells, dose response, cell-based, JHH-DIPG-1, MIPE4.0, CellTiter-Glo, qHTS (AID 1347062; cut-off not given, nearly all actives have AC50 up to about 27 µM). To be noted: JHH-DIPG-1 viability, CellTiter-Glo ATP luminescence.
Experiment [10] in a line: growth inhibition of DIPG glioma cells, dose response, cell-based, SU-DIPG-IV, MIPE4.0, CellTiter-Glo, qHTS (AID 1347063).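 Also: compound exposure lasted 48 hours before the viability readout.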 The note with it: SU-DIPG-IV viability, CellTiter-Glo ATP luminescence. In general terms: ATP-based viability assays read luminescence as a measure of living cells.
Experiment [11] in a line: viability loss in pontine glioma line – cell-based, SU-DIPG-XXV, MIPE5.0, CellTiter-Glo, qHTS, dose response (AID 1347065; cut-off not given, nearly all actives have AC50 up to about 26 µM;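 also: cells exposed to compound for 48 hours before ATP readout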). To be noted: CellTiter-Glo ATP luminescence.
Experiment [12] is described as follows: SU-DIPG-VI glioma cell viability, MIPE4.0 library, CellTiter-Glo luminescence, qHTS (AID 1347066).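 Also: cells exposed to compound for 48 hours before readout.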 The note with it: CellTiter-Glo ATP luminescence.

As for `O=C1NCN(c2ccccc2)C12CCN(CCCC(c1ccc(F)cc1)c1ccc(F)cc1)CC2`, the fold fluorescence in [1] was 5.05 [at 105.1 µM] (inactive).
Turning to `Clc1cc(Cl)c(OCC#CI)cc1Cl`, the rescue above control in experiment [2] was determined as 11. Moreover, the cytochrome c release ratio in experiment [3] came to 8.98. In experiment [4], this compound came in with an inhibition of aggregation of 58.5%. Also, the glutamate uptake change in experiment [5] was determined as 15.9%. The aggregation suppression score in [6] is -0.184.
Take `CCOc1ccccc1OCC1CNCCO1` (configuration not stated): the rescue above control in experiment [2] is -3.95. Besides, the cytochrome c release ratio in [3] turned out to be 1.06. Besides, the inhibition of aggregation in experiment [4] was 12.9%. Further, the glutamate uptake change in experiment [5] was found to be 20.1%. This compound displayed an inclusion score in [7] of 2. The compound further returned an aggregation suppression score in experiment [6] of 1.38.
Regarding `CCCn1cnc2c1c(=O)n(CCCCC(C)=O)c(=O)n2C`, the inhibition in [8] was -7.06% (inactive).
For `Cc1c(-c2ccc(O)cc2)n(Cc2ccc(OCCN3CCCCCC3)cc2)c2ccc(O)cc12`, the result in experiment [9], in [10] and in experiment [12] was inactive. The AC50 in experiment [11] was 20.9 µM (active).

The term inhibition denotes the change of the read-out against control, counted positive when it falls. For orientation: AC50 means the concentration giving half of the maximal activity seen.
